In article PMC4552634, “A New Set of Chemical Starting Points with Plasmodium falciparum Transmission-Blocking Potential for Antimalarial Drug Discovery” (PLoS ONE, 2015):
The whole screen tested about 13,000 compounds, of which about 3,200 (25%) showed an effect of 50% or more. This is one part of the list.

These compounds were tested on P. falciparum stage V gametocytes. Details: 48 h, 5 µM; inhibitor.
Design: BacTiter-Glo ATP luminescence viability of purified stage V gametocytes in 384-well plates, per cent inhibition versus DMSO

Row | Structure (SMILES) | % Inhibition [%]
1 | CCCc1cc2c3c(N)nc(N)nc3ccc2n1CC [TCMDC-137946] | 108
2 | O=C(Nc1ccc(Cl)cc1)Nc1ccc(-c2cccc(-c3nc4ccc(F)cc4[nH]3)c2)cc1 [TCMDC-133186] | -8.569
3 | CCN(CC)CCN(Cc1ccc(-c2ccc(C(F)(F)F)s2)cc1)C(=O)Cn1c(CCc2cccc(F)c2F)nc(=O)c2ccccc21 [TCMDC-141262] | 57
4 | O=C(NC1CCCCN(Cc2ccccc2O)C1)c1ccc(-c2ccccc2)cc1 (stereo not drawn) [TCMDC-141746] | 61.29
5 | CC(C)CN1C(=O)C(c2ccc(F)c(F)c2)=C(O)C1c1ccccc1 (centres unmarked) [TCMDC-141919] | 11.18
6 | COc1cccc(Nc2c(C(N)=O)cnc3ccc(-c4ccccc4)cc23)c1 [TCMDC-135227] | 39.19
7 | CS(=O)(=O)c1cccc(-c2cnc(N)c3cc(-c4cccc(F)c4)ccc23)c1 [TCMDC-134493] | 8.942
8 | CCCCCCN=C(N)c1ccc2nc(-c3ccc(O)cc3)[nH]c2c1 [TCMDC-137218] | 15.89
9 | Cc1cc(O)c(CN(C)Cc2ccc3c(c2)OCO3)cc1C(C)C [TCMDC-124881] | 27
10 | CC(C)(C)c1ccc(CNC(=O)c2ccc(CNC3CCC(N)CC3)s2)cc1 (centres unmarked) [TCMDC-140777] | 101.7
11 | COc1cc(NC(=O)c2c(-c3c(F)cccc3Cl)noc2C)c(OC)cc1Cl [TCMDC-123635] | 20.08
12 | CCOc1ccccc1C(=O)Nc1cccc(-c2nc3ncccn3c2C)c1 [TCMDC-124461] | 18.92
13 | Cc1cc(NCCC(=O)NCCc2ccccc2)nc(NCCc2ccc(F)cc2)n1 [TCMDC-134782] | 63.79
14 | COc1cc(OC)cc(C(=O)Nc2nc(-c3ccccn3)cs2)c1 [TCMDC-125345] | 25.53
15 | CC1CCC(NCc2c(O)ccc3ccccc23)CC1 (centres unmarked) [TCMDC-137602] | -21.28
16 | CCCCCCn1c2c(c(=N)c3c1CCC3)CCCC2 [TCMDC-124215] | 19.97
17 | O=C(/C=C/c1ccc(Cl)c(Cl)c1)NCCCCCCN1CCCN(C(=O)Nc2cccc(C(F)(F)F)c2)CC1 [TCMDC-135934] | 13.78
18 | CC(C)Cc1cn(-c2nc(-c3nc4ccccc4[nH]3)cs2)c2cc(Cl)ccc12 [TCMDC-132300] | -85.76
19 | CCN1CCC(NCc2ccc(-c3ccc(Cl)cc3)cc2)CC1 [TCMDC-141354] | 41.97
20 | O=C(O)C(F)(F)F.O=C1CCCN1CCCNCc1ccc(-c2ccc(-c3nc4cc(F)ccc4[nH]3)cc2)cc1 [TCMDC-132759] | -31.18
21 | Cc1[nH]c(C)c(-c2ccc(Oc3ccc(OC(F)(F)F)cc3)cc2)c(=O)c1I [TCMDC-137387] | 20.63
22 | CNCC(O)c1cc(Cl)c(Cl)cc1C (stereo not drawn) [TCMDC-131255] | 13.21

Row | Structure (SMILES) | % Inhibition [%]
23 | CCCc1ccc2c(c1O)CCC(N(CCC)CCC)C2 (centres unmarked) [TCMDC-138031] | -27.54
24 | OC(CNC1CCCCC1)Cn1c2ccccc2c2ccccc21 (centres unmarked) [TCMDC-124168] | 90.81
25 | COc1ccccc1C1CC(c2ccccc2)=NN1C(=O)c1ccco1 (centres unmarked) [TCMDC-124921] | 5.682
26 | O=C(NCCCCN1CCC(c2ccc3c(c2OCCCO)CCCC3)CC1)c1ccc(-c2ccc(C(F)(F)F)cc2)c(CO)c1 [TCMDC-138741] | 72.16
27 | CN1CCC(N2CCN(Cc3ccc(-c4ccc(-c5nc6ccccc6[nH]5)s4)cc3)CC2)CC1 [TCMDC-133851] | 67.23
28 | Cc1[nH]c(C)c(-c2ccc(Oc3ccccc3)cc2)c(=O)c1Br [TCMDC-137410] | 67.24
29 | CCN(CCS(C)(=O)=O)Cc1ccc(-c2ccc3ncnc(Nc4ccc(OCc5cccc(F)c5)c(Cl)c4)c3c2)o1 [TCMDC-138533] | -31.95
30 | COc1ccc(NCCCNc2ccnc3ccccc23)cc1 [TCMDC-139253] | -97.14
31 | Cc1cccc2nc(-c3ccc(-c4ccc(CN5CCCCC5CO)cc4)cc3)[nH]c12.O=C(O)C(F)(F)F (stereo not drawn) [TCMDC-133824] | 10.09
32 | COc1ccc(C(=O)Nc2ccc(-c3nc4ccc(C)cc4[nH]3)cc2)cc1OC [TCMDC-124358] | 77.27
33 | COc1cccc(C2(c3cccc(OC)c3)N=C(N)N(CCCc3ccccc3)C2=O)c1 [TCMDC-136492] | -28.16
34 | C[C@H](NC(=O)c1c(CN2CCC(N3CCCCC3)CC2)c(-c2ccccc2)nc2cc(O)ccc12)C1CCCCC1 [TCMDC-140408] | 25.99
35 | Cc1cccc2[nH]c(-c3cccc(-c4ccc(NC(=O)c5cnn6cccnc56)cc4)c3)nc12 [TCMDC-136868] | -35.86
36 | Cc1cc(C(=O)CN2C(=O)NC3(CCCc4ccccc43)C2=O)c(C)n1Cc1ccco1 (centres unmarked) [TCMDC-124502] | 2.781
37 | CCNCc1cccc(-c2ccc3ccnc(N)c3c2)c1 [TCMDC-136869] | 65.98
38 | COc1ccc2nccc([C@@H](O)CN3CCC(NCc4ccc5c(c4)nnn5C(C)C)CC3)c2c1 [TCMDC-141011] | -16.76
39 | CCOC(=O)c1ccc(N(CCCN(CCCN(c2ccc(C(=O)OCC)cc2)S(=O)(=O)c2ccc(C)cc2)CCc2ccc(O)cc2)S(=O)(=O)c2ccc(C)cc2)cc1 [TCMDC-137351] | 57.74
40 | N#Cc1ccc(/C=C/C(=O)NCCCCCN2CCN(C(=O)Nc3ccc(Cl)c(C(F)(F)F)c3)CC2)cc1 [TCMDC-136098] | -6.45
41 | CC1=C(C(=O)Nc2cc3cn[nH]c3cc2F)C(c2cccc(NS(C)(=O)=O)c2)CC(=O)N1 (stereo not drawn) [TCMDC-136177] | 35.05
42 | CCCN1CCN(Cc2ccc(-c3ccc(-c4nc5ccccc5[nH]4)s3)cc2)CC1 [TCMDC-136767] | -1.011
43 | COC(=O)c1ccc(CC(C)NCC(O)c2ccc(C(O)CNC(C)Cc3ccc(C(=O)OC)cc3)cc2)cc1 (stereo not drawn) [TCMDC-131545] | 100.9
44 | Oc1cc2c(cc1CN1CCN(Cc3ccccc3F)CC1)CCC2 [TCMDC-125013] | -13.06

Row | Structure (SMILES) | % Inhibition [%]
45 | O=C(c1ccc([N+](=O)[O-])o1)N1CCC(Cc2ccc(C(F)(F)F)cc2)CC1 [TCMDC-124805] | 110.5
46 | NC1=NC2(CCCC2)N(c2ccc(Cl)cc2)C(N)=N1 [TCMDC-137719] | 0.5076
47 | Cc1[nH]c(C)c(-c2ccc(Oc3ccc(Cl)cc3Cl)cc2)c(=O)c1Br [TCMDC-137533] | 62.65
48 | COCCCNC(=O)C1CCN(C(c2ccc(Cl)cc2)c2ccc(Cl)cc2)CC1 [TCMDC-135521] | -10.75
49 | COCCCn1c(=N)c(C(=O)NCCc2ccc(OC)cc2)cc2c(=O)n3cccc(C)c3nc21 [TCMDC-125085] | 9.799
50 | Clc1cc(Nc2ccnc3ccc(Br)cc23)ccc1Oc1ccc(Cl)c2ccccc12 [TCMDC-123834] | -13.4
51 | CC(C)N(Cc1ccccc1)C(=O)CN1C(=O)COc2ccc(S(=O)(=O)N3CCCCCC3)cc21 [TCMDC-124755] | -21.1
52 | Cc1cccc(CN2CCC(C(=O)Nc3ccc(-c4nc5ccccc5[nH]4)cc3)CC2)n1 [TCMDC-124614] | -28.63
53 | CCCNS(=O)(=O)c1ccc(NC(=O)C(C)Oc2ccc([N+](=O)[O-])cc2)cc1 (centres unmarked) [TCMDC-125122] | 65.91
54 | CCc1cn2c3c(cc(C(=O)N[C@@H](Cc4cccc(Cl)c4)[C@H](O)CNC4CCCCC4)cc13)N(C)S(=O)(=O)CC2 [TCMDC-135649] | 39.17
55 | O=C(O)C(F)(F)F.OC1CCCN(Cc2ccc(-c3ccc(-c4nc5ccccc5[nH]4)cc3)cc2)C1 (centres unmarked) [TCMDC-133829] | -32.2
56 | O=C(NC1CCN(Cc2ccccc2)CC1)c1cc(-c2ccncc2)c(-c2ccc(Cl)c(O)c2)o1 [TCMDC-135453] | 2.681
57 | CCCNCc1ccc(-c2ccc(CN(CC3CCCO3)C(=O)C3CC(=O)c4ccccc43)cc2)nc1 (stereo not drawn) [TCMDC-141533] | 69.47
58 | NC(=O)C1CCN(Cc2cccc(-c3cccc(-c4nc5ccc(F)cc5[nH]4)c3)c2)CC1 [TCMDC-132686] | -35.6
59 | CCCCCCc1ncc(-c2cc3cc(O)c(-c4ccccc4)cc3oc2=O)s1 [TCMDC-124096] | -4.644
60 | CN(C)C(CNC(=O)c1cc(-c2ccncc2)c(-c2ccc(NC(=O)Nc3ccccc3)cc2)o1)c1ccccc1 (centres unmarked) [TCMDC-135763] | 0.5152
61 | COc1cc2nc(NCCC(C)C)n3nc(-c4ccccc4)nc3c2cc1OC [TCMDC-124451] | -18.82
62 | CNC(=O)C1Cc2c([nH]c3ccc(Br)cc23)C2(CCN(CCc3ccccc3)CC2)N1 (stereo not drawn) [TCMDC-141185] | -21.04
63 | Cc1[nH]c(C)c(-c2ccc(OCc3ccc(F)cc3)nc2)c(=O)c1Br [TCMDC-135657] | 60.6
64 | CN1CCC(COC(=O)C(O)(c2ccccc2)c2ccccc2)C1 (centres unmarked) [TCMDC-131375] | 2.294
65 | Cc1cc(NC(=O)Nc2ccc(C(C)(C)C)cc2)c2ccccc2n1 [TCMDC-139981] | 63.23
